# Hits are enriched below; roughly 8.8% of the tested compounds scored in any of these assays.
# KB-3-1 cytotox – KB-3-1 parental cell cytotoxicity. Potency, µM (titrated, usually from 46.1 µM), usual class: cytotoxic. KB-3-1 viability, CellTiter-Glo ATP luminescence, 72 h. 1.4% of 400,000 active; also: potency is read from the fitted curve at half-maximal effect; nearly all actives have a fitted effect of over 60% in size
#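 Cells are dispensed, compounds pinned in, plates held at 37 °C for 72 h, then CellTiter-Glo is added and luminescence read after 10 minutes. Cell line: parental KB-3-1 in phenol-red-free DMEM, 10% FBS.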
# IL1B secr inh – blocks inflammasome-driven IL-1 beta release; THP-1 LPS/ATP IL-1B secretion, AlphaLISA, 16 h; stronger effect = lower value; activity change, % at 57.5 µM; 4.7% of 360,000 active; AID 743279; in the data active = activity change below about -50%; inconclusive = mostly about -30% to -49%
#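 THP-1 cells pretreated 1 hr with compounds (up to 57.5 uM final), then stimulated with LPS (250 ng/mL final) plus ATP (1.25 mM final); secreted IL-1B measured by AlphaLISA after 16 hr, decreased signal indicating inhibition.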
# HT1080 IDH1KD tx – kills HT-1080 cells with IDH1 knockdown; HT-1080 IDH1 knockdown viability, ATP luminescence, 48 h; Potency, µM (top dose mostly 46.1 µM), for the others: at the top dose activity, negative = toxicity, hits mostly cytotoxic; 2% of 360,000 active; AID 686971;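 also: potency is read from the fitted curve at half-maximal effect; 0% = DMSO wells and -100% = cell-free medium wells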
#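 HT-1080-IDH1KD cells (IDH1 knocked down), 750/well in RPMI with 5% FBS, treated with compound 48 h at 37 degrees C. Viability by CellTiter-Glo luminescence, normalised to DMSO and no-cell wells; concentration-response curves classed.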
# KB-V1 MDR tox – kills drug-selected multidrug resistant KB-V1 cells; 3.4% of 400,000 active; KB-V1 MDR cells viability, CellTiter-Glo, 72 h; Potency, µM (titrated, usually from 46.1 µM), most hits filed as cytotoxic; AID 1347076; also: potency is read from the fitted curve at half-maximal effect; nearly all actives have a fitted effect of over 60% in size
#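 KB-V1 MDR subline cells in DMEM (phenol-red free, 10% FBS) exposed to compounds in qHTS concentration series for 72 h at 37 degrees C. Viability read by CellTiter-Glo luminescence; concentration-effect curves fitted after normalization and correction.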
# HT1080-NT tox – kills 2HG-producing HT-1080-NT fibrosarcoma cells | HT-1080-NT fibrosarcoma viability, CellTiter-Glo ATP luminescence, 48 h | 1.6% of 360,000 active | Potency, µM (doses to about 46.1 µM), without a hit: at the highest dose activity, negative = less viability, most hits filed as cytotoxic | AID 686970;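 also: NT is the 2HG producing partner of a matched IDH1 knockdown line; potency is read from the fitted curve at half-maximal effect; 0% = DMSO-treated cells and -100% = media-only wells without cells; nearly all actives have a fitted effect of over 55% in size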
#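 Read-out is CellTiter-Glo luminescence after 10 minutes at room temperature, following 48 hours' compound treatment of HT-1080-NT cells (750 cells/well, RPMI, 5% FBS, 37 degrees C).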
# The depositor's hits bear a star; i = inactive; ? = inconclusive; . = no result given; ! = a repeat was not active; [ ] = dose if it differs, or a comment. Unless noted, calls follow the shape of the dose curve; as a rule, active = well fitted curve in the direction sought with a large enough effect; inconclusive = small, poorly fitted or top-dose-only effect, or another doubt; inactive = no such curve, though single readings can be large; an effect the other way counts as inactive or inconclusive. Unless noted, % is scaled to controls: 0 for no effect and ±100 for the full control effect.
SMILES,KB-3-1 cytotox,IL1B secr inh,HT1080 IDH1KD tx,KB-V1 MDR tox,HT1080-NT tox
O=C(Nc1nccs1)c1ccc(COc2ccc(F)cc2)o1,i,-9.6,2.2%,i,0.8%
Cn1cnc(S(=O)(=O)Nc2ccc(Cl)c(C(F)(F)F)c2)c1,?,-9.4,3.6%,i,-2.3%
Cc1ccccc1Nc1nc(N)nc(CCl)n1,?,-93.6*,14.6µM*,i,1.16µM*
COc1cccc(/C=C/C(=O)Nc2ccc(OC)nc2)c1,?,-2.0,19.1%,18.4µM*,9.3%
CCc1nnc(NC(=O)c2sc3nc4c(cc3c2N)CCCCCC4)s1,i,-72.0*,?,i,?
Cc1ccc(-n2c(SCC(=O)Nc3cccc(S(N)(=O)=O)c3)nc3ccccc32)cc1,14.6µM*,27.0,?,i,-3.1%
O=[N+]([O-])c1ncccc1OCc1ccc(Br)cc1F,i,-13.4,9.0%,i,6.4%
Cc1ccc(/C=N/Nc2ccccn2)s1,?,-8.8,14.2%,i,1.4%
CC(C)(C)c1ccc(S(=O)(=O)Nc2noc3ccccc23)cc1,i,11.3,0.6%,i,-4.6%
CN1CCN(c2nc(C(N)=O)cc(-c3ccccc3)n2)CC1,i,-57.4*,0.2%,i,3.6%
O=C(C[n+]1ccccc1)Nc1ccccc1,i,-26.5,11.0%,i,14.7%
NC(=O)c1c(NC(=O)C2CCCO2)sc2c1CCCC2 (configuration not stated),i,-13.6,8.9%,14.6µM*!,17.1%
O=[N+]([O-])c1ccc(Cl)c(-c2ccc(/C=N/n3cnnc3)o2)c1,i,-25.8,5.5%,i,-2.6%
CC(C)c1ccc(NC(=O)Nc2cnccn2)cc1,4.11µM*,13.5,14.6µM*,?,?
COc1ccc(-c2cc(C(F)(F)F)nc(NCc3ccco3)n2)cc1OC,i,38.7,-9.5%,2.31µM*,0.2%
OCCCNc1nc(-c2ccc(Cl)cc2)nnc1-c1ccc(Br)cc1,23.1µM*,-78.4*,?,i,?
O=S1(=O)CCN2C(=N1)Sc1c2ccc2c1CCCC2,i,4.4,-13.7%,4.61µM*,6.6%
COc1cccc(-n2c(SCC(=O)NC3CC3)nc3ccccc3c2=O)c1,i,8.0,-7.9%,?,-5.3%
CCOC(=O)c1c(CN2CCCCC2)n(C)c2cc(Br)c(O)cc12,i,11.0,-6.2%,10.3µM*,-0.1%
C/C=C/COC(=O)c1[nH]c2c(c1C)C(=O)CC(c1ccc(N(C)C)cc1)C2 (configuration not stated),?,-27.8,-26.8%,?,-17.8%
COc1ccc(-c2nnc(-c3cc4c(ccc5ccccc54)oc3=O)o2)cc1,i,0.0,13.7%,i,21.7%
COc1ccc(CN2CCN(CC(O)Cn3c4ccccc4c4ccccc43)CC2)cc1 (configuration not stated),?,-57.5*,?,6.51µM*,18.4µM*
CC1(C(=O)NCc2ccco2)Cc2c(-c3cccc(C(N)=O)c3)ccnc2O1 (configuration not stated),10.3µM*,-57.4*,?,i,?
Cc1ccc(-n2c(=O)c3oc4ccccc4c3n(Cc3ccccc3)c2=O)cc1C,i,.,.,i,.
COc1ccc(N(C)C(=O)CCC(=O)Nc2ccc3nc(N4CCOCC4)cc(C)c3c2)c(OC)c1,?,-3.9,-4.8%,16.4µM*,-27.9%
SMILES,KB-3-1 cytotox,IL1B secr inh,HT1080 IDH1KD tx,KB-V1 MDR tox,HT1080-NT tox
CC1CCc2nc3sc4c(c3c(N)c2C1)CCCC4 (configuration not stated),?,.,-3.0%,?,-4.4%
O=C(CCl)NC(=O)NC12CC3CC(CC(C3)C1)C2,i,-68.6*,-0.3%,i,-25.4%
CCOC(=O)CSc1n[nH]c(NC(C)=O)n1,i,34.1,7.9%,i,1.8%
Cc1ccc2nc(N(CCCN(C)C)C(=O)c3ccc(S(=O)(=O)N(C)C)cc3)sc2c1,i,-5.8,14.6%,i,8.1%
CCc1nc2ccc(C(=O)NC3CCN(Cc4ccccc4)CC3)cn2c1N(C)Cc1cccs1,i,-52.2*,?,i,?
C#CCn1c(S(=O)(=O)Cc2ccc(C)cc2)nc(-c2ccccc2)c1-c1ccccc1,6.51µM*,?,?,6.51µM*,-21.7%
C[C@H](CO)N1C[C@H](C)[C@H](CN(C)S(=O)(=O)c2ccc3ccccc3c2)OCc2cnnn2CCCC1=O,i,-23.0,-0.2%,i,-2.0%
CN1C(=O)C(c2cn(C)c3ccccc23)(c2cn(C)c3ccccc23)c2cc(Br)ccc21,i,17.8,-14.8%,i,0.3%
Cc1c(C#N)c(NC(=O)COC(=O)c2cc(Cl)c3c(c2)OCCCO3)n(Cc2ccco2)c1C,i,.,.,i,.
CNC[C@H](CC1CCCCC1)NC[C@H](CO)NCCc1cccc(C(F)(F)F)c1,?,-60.1*,?,i,?
C=CCN1C(=O)c2ccc(C(=O)N3CCN(c4ccccc4OC)CC3)cc2C1=O,i,6.8,3.1%,i,-2.3%
COc1cc(C(CCN2CCCC(C)C2)c2c(OC)cc(OC)c3c2OC(=O)CC3c2ccc(N(C)C)cc2)cc(OC)c1OC (configuration not stated),i,-110.6*,-0.6%,?,-2.5%
Cc1ccc(CCNC(=O)CCn2nc(-c3ccc(C)cc3)ccc2=O)cc1,i,.,.,i,.
COc1ccc(C(=O)N/N=C(\c2ccccc2)c2ccccn2)cc1,i,-23.4,?,0.651µM*,?
CC(/C=C/c1ccc(N(C)C)cc1)=N\N=C1\NC(=O)CC(C(=O)Nc2ccccc2)S1 (configuration not stated),i,-22.2,?,i,-16.8%
O=C(Nc1cc(S(=O)(=O)N2CCOCC2)ccc1N1CCCCC1)c1ccccc1,i,?,-7.1%,5.17µM*,-2.2%
Cc1cccc(N2CCN(C(=S)c3ccc(-c4ccccc4[N+](=O)[O-])o3)CC2)c1,16.4µM*,14.2,?,?,?
CCOC(=O)N1CCN(c2cc3nccnc3cc2F)CC1,i,-15.1,19.3%,20.6µM*,16.2%
CC(C)C[C@H](NC(=O)c1nc[nH]c1C(=O)NCC(=O)OC(C)(C)C)C(=O)OC(C)(C)C,i,-28.7,-10.3%,i,-16.3%
O=C(Cn1c2c(c(-c3ccccc3Cl)cc1=O)CCC2)NCCCN1CCOCC1,i,?,-1.6%,i,6.5%
Cc1cc(C)c2c(/C=C/c3ccc(N(C)C)cc3)ccnc2c1,i,.,.,?,.
NC(=O)c1nsc(C(=O)N(Cc2cccnc2)C(C(=O)NCc2ccc(F)cc2)c2ccc(O)cc2)c1N (configuration not stated),i,-14.2,-0.5%,i,-15.1%
O=c1[nH][nH]c2c1[C@H](CCc1cccc(Cl)c1)O[C@H](C1CC1)C2,i,-18.5,4.7%,i,16.6%

# Bioassay records as filed in PubChem.
